# Results reported in PubChem BioAssay AID1063 (University of Pittsburgh Molecular Library Screening Center, 2008).
# Among all 200,000 compounds or so, about 18,000 (9%) were called active. For the sample, actives were picked, then their nearest neighbours and some compounds at random. Values without a mark were called inactive. Cut-off read from the data, not from the text of the source: active = inhibition above about 50%; inactive = the rest.
# Test: Leishmania major promastigote growth inhibition, primary screen (AID 1063);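 note: promastigotes grown with compound for 44 hours at 28 °C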
# Conditions: Leishmania major promastigotes, resazurin fluorescence viability; at 10 µM; stronger effect = higher value
row,Compound,inhibition
1,CC(C)(C)c1cnnn1-c1ccc([N+](=O)[O-])cc1,-0.24%
2,CCn1c(COc2ccc(OC)cc2)nnc1SCC(=O)Nc1cc(OC)ccc1OC,60.8% (active)
3,COc1ccc(-c2nn(-c3ccccc3)cc2C(=O)Nc2nccs2)cc1OC,21.8%
4,CCOCCCNCc1cc(Br)ccc1OCC,13.3%
5,COC(=O)c1nc(NC(=O)c2ccc(F)cc2)n[nH]1,-2.13%
6,CC1=C(C)CC(C(=O)NC(C)CCc2ccccc2)C(C(=O)O)C1 (configuration not stated),17.2%
7,Cc1cc(C)c2c(n1)nn1c(N3CCOCC3)cc(C)nc21,4.53%
8,O=C(Cn1c(COc2ccccc2)nc2ccccc21)Nc1cc(Cl)c(Cl)cc1Cl,94.1% (active)
9,COc1cccc2c(=O)n(CC(=O)N3CCCCCC3)ccc12,-6.35%
10,CC(=O)NCCc1nc2cc(NC(=O)c3ccccc3)ccc2n1C,-4.08%
11,COCCOC(=O)C1=C(C)Nc2nc(C)nn2C1c1ccccc1 (configuration not stated),1.25%
12,C=CCn1c(CCc2ccc(OC(C)C)cc2)n[nH]c1=S,1.12%
13,COc1cc(/C=N\NC(=O)CNC(=O)c2cccc([N+](=O)[O-])c2)ccc1O,8.51%
14,CCOC(=O)Cc1csc(NC(=O)C(C)(C)C)n1,-0.74%
15,O=C(NC(Cc1c[nH]c2ccccc12)C(=O)O)/C(=C/c1ccco1)NC(=O)c1ccccc1 (configuration not stated),3.28%
16,Cc1ccc2nc3n(c(=O)c2c1)CCC3,-7.48%
17,CCn1c(CSCc2c(Cl)cccc2Cl)n[nH]c1=S,81.2% (active)
18,O=C(NCCN1C(=O)S/C(=C\c2cccnc2)C1=O)c1cccc(OC(F)F)c1,50.6% (active)
19,COc1cc(CN2CCNC(=O)C2CC(=O)NCCc2ncccc2C)cc(OC)c1 (configuration not stated),-4.29%
20,Cc1ccc(NC(=O)c2ccc(S(=O)(=O)NCC3CCCO3)cc2)cc1C (configuration not stated),12.2%
21,Cn1ncc2c(Nc3cccc4ccccc34)ncnc21,-6.4%

row,Compound,inhibition
1,O=S(=O)(Cc1ccccc1)c1nc2ccccc2n1Cc1ccccn1,10.6%
2,N#Cc1ccc(OCc2nnc(-c3ccc([N+](=O)[O-])cc3)o2)cc1,-3.9%
3,COc1ccc(OC)c(NC(=O)CN(Cc2ccc(Cl)cc2)S(C)(=O)=O)c1,90.1% (active)
4,CC(=O)Nc1ccc(S(=O)(=O)Nc2ccc(-c3ccc4nnc(C)n4n3)cc2)cc1,-6.31%
5,C=CCc1ccc(OCC(O)CN2CCN(Cc3ccccc3)CC2)c(OC)c1 (configuration not stated),87.8% (active)
6,CSCCNCc1cn(-c2ccc(F)cc2F)nc1-c1ccccc1C,15.5%
7,Cc1ccccc1C(=O)Nc1ccc(N2CCCCCC2)cc1,89.4% (active)
8,C/C(=N\N)c1c(-c2ccccc2)c2cc(Br)ccc2[nH]c1=O,-1.92%
9,O=C(NCc1ccc(Cl)c(Cl)c1)c1cccnc1,-2.18%
10,O=c1cc(O)c(-c2cccc(C(F)(F)F)c2)c(Cl)[nH]1,16.3%
11,CN(C)S(=O)(=O)c1cccc(NC(=S)N/N=C/C(=O)c2ccccc2)c1,2.84%
12,OCC1(Cc2ccccc2C(F)(F)F)CCN(Cc2cccc3cnccc23)CC1,88.2% (active)
13,C=CCn1c(N)c(C(=O)OCC(C)C)c2nc3ccccc3nc21,61% (active)
14,CSc1ccc(/C=N\NC(=O)CC(=O)NC(C)C)cc1,3.48%
15,Fc1cccc(CSc2nnc3ccc(-c4ccncc4)nn23)c1,10.7%
16,CNC(=O)NC(=O)CSc1nnc(-c2ccc(F)cc2)n1CC1CCCO1 (configuration not stated),-2.36%
17,CC(=O)NC1=NN(C(C)=O)C(C)(c2ccc(Cl)s2)S1 (configuration not stated),37.2%
18,COc1ccc(CC(=O)Nc2cc(S(=O)(=O)N3CCCCC3)ccc2N2CCN(C)CC2)cc1,47%
19,Cc1ccnc(NC(=O)c2ccc(NC(=O)c3ccco3)cc2)c1,-2.95%
20,CCC(=O)NC(=Nc1nc2ccccc2s1)NC(=O)CC,8.31%
21,O=C(NCCc1ccc(F)cc1)c1n[nH]c2ccccc12,3.08%

row,Compound,inhibition
1,Cc1cccc(-n2cnc(C(=O)Nc3cccnc3)c2)n1,10.3%
2,O=C(CC(O)(C(F)(F)F)C(F)(F)F)Nc1ccc(Cl)c(Cl)c1,100% (active)
3,Cc1[nH]c(=O)c(C(=O)/C=C/c2ccccc2)c2c1CCCC2,98.8% (active)
4,CN1C(=O)/C(=C\c2ccc(-c3ccccc3)o2)SC1=S,-6.51%
5,CC(=O)Nc1ccccc1OC(C)C(=O)N1CCC(C)CC1 (configuration not stated),-5.19%
6,CCn1c(SCc2ccc(C)cc2)nnc1-c1nn(-c2ccccc2)ccc1=O,5.13%
7,CC1CCC2(CC1)NC(=O)N(Cc1nnc(-c3cccs3)o1)C2=O (configuration not stated),1.95%
8,COc1ccc(C2C(C(C)=O)=C(O)C(=O)N2CCc2c[nH]c3ccccc23)cc1 (configuration not stated),-4.35%
9,CCn1c(COc2ccccc2)nnc1SCC(=O)Nc1ccc2c(c1)OCCO2,-3.59%
10,CCN1C(=O)/C(=c2\s/c(=C3\Sc4ccccc4N3C)c(=O)n2C)N(C)C1=S,-4.84%
11,CC1CCN(C(=S)c2cccc(O)c2)CC1,0.69%
12,COC(=O)Nc1c(C)n(C)n(-c2ccccc2)c1=O,-8.78%
13,CCOC(=O)c1c(C)[nH]c(=S)c(C#N)c1-c1ccccc1,-3.7%
14,C#CCNC(=O)C1=C[C@@H](c2ccccc2)[C@H](CCCO)[C@@H](OCC)O1,-3.12%
15,Cc1nnc(SCc2ccc(C(=O)c3ccc(Cl)cc3)o2)n1-c1ccccc1,98.6% (active)
16,CCCC(=O)N1CCc2[nH]c3ccccc3c2C1,-2.11%
17,CC(=O)Cc1nsc(NC(=O)c2ccc(Cl)cc2Cl)n1,-1.22%
18,CCCCc1ccc(NC(=S)NCCCN2CCOCC2)cc1,32.5%
19,O=c1[nH]c(CN2CCN(S(=O)(=O)c3ccc4c(c3)OCCO4)CC2)nc2sc3c(c12)CCCC3,26.5%
20,Cc1ccccc1Nc1nc(N)nc(CSc2ccccc2)n1,58.8% (active)
